Source: PubChem BioAssay (National Center for Advancing Translational Sciences (NCATS))
RXFP1 agonist – RXFP1 (human) receptor agonism; AID 2676; HEK293T-RXFP1 cAMP TR-FRET, 30 min; response scale: percent of porcine relaxin response, buffer zero; Q9HBX9; hit rate 0.3% among 370,000; Potency, µM (titrated, usually from 57.5 µM), for the others: at the highest dose activation, usual class: activators; active = well fitted activation curve with a large enough effect; inconclusive = small, poorly fitted or top-dose-only effect; also: potency is read from the fitted curve at half-maximal effect; % is scaled to controls: 0 for no effect and ±100 for the full control effect; nearly all actives have a fitted effect of over 60% in size
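HEK293T cells stably expressing RXFP1 were pretreated with the PDE4 inhibitor Ro 20174, exposed to compounds for 30 min at 37C, lysed, and cAMP was read by TR-FRET. Data normalized to buffer (basal) and 29 nM porcine relaxin (100%).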
gsp antagonist – antagonizes gsp, the McCune-Albright syndrome mutation. Potency, µM (doses to about 76.9 µM), for the others: top-dose activity change, negative = inhibition, most hits filed as inhibitors. hit rate 0.4% among 340,000. gsp-mutant cells, cAMP HTRF, 30 min; calls by dose curve; cell line not stated here;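 also: intracellular cAMP measured with PDE inhibitor Ro 20-1724 present during compound exposure; potency is read from the fitted curve at half-maximal effect; % is scaled to controls: 0 for no effect and ±100 for the full control effect; nearly all actives have a fitted effect of over 65% in size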
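HTRF cAMP measurement after 30 min RT detection following 30 min, 37C compound treatment alongside […] (added as 300 uM solution) in G418-selected cells seeded at 2000/well and grown 16–24 h.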
gsp agonist – gsp mutant agonism | hit rate 0.13% among 340,000 | gsp mutant cells, cAMP HTRF, 30 min | Potency, µM (titrated, usually from 76.9 µM), inactives show at the highest dose activation (cAMP increase), most hits filed as activators | AID 624287; active = well fitted activation curve with a large enough effect; inconclusive = small, poorly fitted or top-dose-only effect, or another doubt; inactive = no such curve, though single readings can be large or run the other way; cell line not stated here;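 also: phosphodiesterase inhibitor Ro 20-1724 added with compounds to block cAMP breakdown; potency is read from the fitted curve at half-maximal effect; nearly all actives have a fitted effect of over 60% in size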
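Cells in DMEM/10% FBS with G418 were pretreated with compounds in DMSO plus […] (300 uM stock) for 30 min at 37C. cAMP was measured by HTRF (cAMP-d2 plus anti-cAMP antibody-K) after 30 min at room temperature.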
RXFP1 antag – RXFP1 (human) relaxin receptor antagonism | activity change, negative = inhibition, % at 57.5 µM | hit rate 0.59% among 350,000 | Q9HBX9 | HEK293-RXFP1, relaxin-stimulated cAMP HTRF, 30 min; active compounds read low | AID 1259400;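 active = activity change of -60% or lower, but not beyond a set lower limit; inconclusive = change between -60% and -40%, or beyond the set limit; inactive = change above -40%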; also: % is scaled to controls: 0 for no effect and ±100 for the full control effect
pAkt inh – blocks phosphorylation of Akt. AID 651550. Neuro2A IGF-stimulated pAkt S473 HTRF, 20 min; active compounds read low. hit rate 0.32% among 360,000. activity change, % for hits at 50 µM; in the data active = activity change below about -80%; inconclusive = mostly about -51% to -80%; also: % is scaled to controls: 0 for no effect and ±100 for the full control effect
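Neuro2A cells in DMEM with 0.5% FBS, overnight at 37 deg C, given compound at single 50 µM final, then IGF (6 nM final) for 20 min at 37 deg C. Lysed; phospho-Akt Ser473 by HTRF after 24 h, 665/615 ratio.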
An asterisk follows results filed as active; i = inactive; ? = inconclusive; . = no result shown; [ ] = remark or other dose. Shown are actives, neighbours in structure and some others; about 1.3% of the full set was active somewhere.

SMILES	RXFP1 agonist	gsp antagonist	gsp agonist	RXFP1 antag	pAkt inh
CCN(CC)C(=O)c1ccc2c(c1)N(Cc1ccc(C(F)(F)F)cc1)C(=O)c1ccccc1S2	0%	.	.	.	.
O=C(Nc1ccc(Br)cc1)c1ccc(F)c(S(=O)(=O)N2CCc3ccccc32)c1	6%	.	.	-19	.
COc1ccc(CCNC(=O)CN2C(=O)C3(OCCCO3)c3ccccc32)cc1OC	0%	2%	?	-3	-90%*
CCCn1c2ccccc2c2cnn(CC(=O)N3CCC(C)CC3)c(=O)c21	5%	.	.	1	.
O=C(Cn1cnc2c(oc3ccccc32)c1=O)Nc1ccccc1C(F)(F)F	3%	.	.	4	.
CC(C)Cn1c(N)c(C(=O)COC(=O)/C=C/c2ccccc2)c(=O)n(C)c1=O	0%	35µM*	4%[15.4 µM]	-18	i
CC(C(O)c1ccccc1)N(C)CCOC(c1ccccc1)c1ccccc1 (stereo not given)	.	.	.	-31	.
Cc1ccc(C(=O)NCC(=O)OCC(=O)c2ccc(Br)s2)cc1	?	11%	14µM*	0	i
Cc1cccc(C)c1Nc1c(-c2ccccc2Cl)nc2cnccn12	12%	.	.	.	.
COc1cc2c(cc1OC)n(CC(=O)c1ccc(F)cc1)c(=O)n1nc(CCn3nc(C)cc3C)nc21	25%	.	.	-9	.
O=Nc1c(-c2c(O)[nH]c3cc(Br)ccc23)[nH]c2ccccc12	0%	20µM*	.	.	i
O=[N+]([O-])c1ccc(C=CC=Cc2ccccc2)cc1	.	.	8%	-8	i
COc1ccc2c(C(=S)N(C)CC(=O)O)cccc2c1C(F)(F)F	.	.	.	-3	.
CCCCSCCCNC(=O)c1c[nH]c2ccc(S(=O)(=O)Nc3cccc(OC)c3)cc2c1=O	1%	.	.	-30	.
O=C(CSc1nnc(COc2ccc(Cl)cc2)o1)Nc1ccccc1	1%	.	.	0	.
Nc1nonc1-n1nnc(C(=O)N/N=C/c2ccc3c(c2)OCO3)c1-c1ccccc1	3%	35µM*	-5%[15.4 µM]	-13	i
CSC1=C(C#N)C(CC(C)C)C2=C(CCCC2=O)N1 (stereo not given)	1%	3%	10%	8	-118%*
Cc1ccc(CS(=O)(=O)c2ncc(Cl)c(C(=O)Nc3nnc(C(C)C)s3)n2)cc1	0%	18µM*	-10%[15.4 µM]	-93*	i
S=c1[nH]nc(COc2ccccc2)n1C1CCCCC1	-2%	-7%	-24%	-12	-101%*
Cc1ccc(N(CC(=O)Nc2ccc(Br)cc2)S(=O)(=O)c2cccs2)cc1	2%	.	.	.	.
CCc1ccc(NC(=O)CC2C(=O)N(c3cccc(C)c3)C(=O)N2Cc2cccs2)cc1 (stereo not given)	0%	.	.	11	.
Cc1ccc2nc(-c3ccc(NC(=O)CN(c4ccccc4C)S(C)(=O)=O)cc3)sc2c1	4%	-9%	?	-6	-107%*
Cc1ccc(C(=O)CSc2nc3cccnc3n2C)cc1	6%	-4%	0%	3	-106%*
O=C(Cc1ccc(Cl)cc1)Nc1ncc([N+](=O)[O-])s1	-1%	-19%	-20%[15.4 µM]	-11	i
CCOC(=O)C[n+]1c(C)ccc2c1CCC2	0%	12%	25%	-13	-109%*
SMILES	RXFP1 agonist	gsp antagonist	gsp agonist	RXFP1 antag	pAkt inh
CCC1CN(C(=O)N2CCC(C(=O)NCCc3ccccc3Cl)CC2)c2cc(C)ccc2O1 (stereo not given)	3%	.	.	-87*	.
CN(C)CCCOC1(Cc2ccccc2)CCCCCC1	.	.	.	-7	.
c1ccc2c(c1)[nH]c1c(N3CCSCC3)ncnc12	1%	14µM*	21%	2	i
O=C(Nc1ccc2c(c1)OCCO2)C1CCCN1S(=O)(=O)c1ccc(Cl)cc1 (stereo not given)	0%	-12%	5%	7	-111%*
COc1cccc(CNC(=O)c2oc3c(c2C)-c2nn(Cc4cccc(Cl)c4)cc2CC3)c1OC	14%	.	.	?	.
CSc1ccc(CCNc2ncnc3onc(-c4ccc(Cl)cc4)c23)cc1	1%	.	.	-20	.
CSc1ncc(Cl)c(C(=O)N(Cc2ccc(C(C)C)cc2)C2CCS(=O)(=O)C2)n1 (stereo not given)	-2%	.	.	.	.
CCc1cccc(NC(=O)c2cccc3c2C(=O)N(CC2CCCO2)C3)c1 (stereo not given)	1%	35µM*	10%	-6	i
O=S(=O)(/C=C/c1ccccc1)N1CCN(c2ccccc2)CC1	0%	5%	?	-1	i
